HT1080 IDH1KD tx: kills HT-1080 cells with IDH1 knockdown. HT-1080 IDH1 knockdown viability, ATP luminescence, 48 h. Potency, µM (series often up to 46.1 µM), hits mostly cytotoxic. hit rate 2% among 360,000
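After a 2 h attachment period, IDH1KD HT-1080 cells took pin-transferred compound for 48 h at 37 °C; ATP-based luminescence after 10 min room-temperature reagent incubation reported viability.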
TGFb inhibitor: TGF-b pathway inhibition; hit rate 1.2% among 410,000; AID 588855; Potency, µM (highest dose often 46.1 µM), usual class: inhibitors; HepG2 CAGA-GFP TGF-b/SMAD3 reporter, GFP fluorescence, 18 h; TGF-beta stimulated, 500 pg/mL final; note: nearly all actives have a fitted effect of over 65% in size
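Cell-based qHTS in HEPG2 carrying a CAGA-GFP Smad reporter; compounds added before 500 pg/mL final TGF-beta, 18 h incubation at 37 degrees C, GFP fluorescence quantified per cell by imaging cytometry.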
Giardia kill: kills Giardia lamblia; hit rate 0.15% among 340,000; AID 540267; activity change, % at 7.66 µM, hits read low; Giardia lamblia trophozoite viability; in the data active = activity change below about -80%; inconclusive = between about -30% and that limit;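 note: parasites exposed to compound for two days anaerobically before the ATP read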
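Viability, read as ATP luminescence: trophozoites at 100 cells/well, compound added, 48 hrs anaerobic at 37 deg C, then 15-30 min room-temperature development before reading.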
HT1080-NT tox: kills 2HG-producing HT-1080-NT fibrosarcoma cells; Potency, µM (series often up to 46.1 µM), actives largely listed as cytotoxic; hit rate 1.6% among 360,000; HT-1080-NT fibrosarcoma viability, CellTiter-Glo ATP luminescence, 48 h; AID 686970;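 note: NT is the 2HG producing partner of a matched IDH1 knockdown line; nearly all actives have a fitted effect of over 55% in size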
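Viability by CellTiter-Glo luminescence after 48 h compound exposure at 37C of HT-1080-NT cells (750/well, RPMI, 5% FBS). % activity scaled between DMSO wells and medium-only wells, then curve-fitted and categorized by curve class.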
HepG2 tox-1: kills HepG2 cells in TGF-b inhibitor counter-screen; hit rate 0.76% among 410,000; HepG2 CAGA-GFP viability, ATP luminescence, 18 h; Potency, µM (top dose mostly 46.1 µM), hits mostly cytotoxic
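HepG2 CAGA-GFP cells (1000/well, DMEM with 1% FBS) received compound, then TGF-beta at 500 pg/mL final, and were incubated 18 hours at 37 degrees C. Viability was read by CellTiter-Glo luminescence. Media-only wells were set as complete cell-killing and DMSO as no toxicity.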
IL1B secr inh: inflammasome signaling inhibition, IL-1 beta readout; activity change, % at 57.5 µM; AID 743279; THP-1 LPS/ATP IL-1B secretion, AlphaLISA, 16 h; hits give low values; hit rate 4.7% among 360,000; in the data active = activity change below about -50%; inconclusive = mostly about -30% to -49%
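THP-1 cells pretreated 1 hr with compounds (up to 57.5 uM final), then stimulated with LPS (250 ng/mL final) plus ATP (1.25 mM final); secreted IL-1B measured by AlphaLISA after 16 hr, decreased signal indicating inhibition.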
TGFb CAGA inh: TGF-b pathway inhibition, cherry-pick retest | hit rate 63% among 1,600 | shares compounds with TGFb inhibitor | HepG2 CAGA-GFP TGF-b reporter, GFP fluorescence, 18 h; cells stimulated with TGF-beta, 500 pg/mL | Potency, µM (highest dose often 46.1 µM), most hits filed as inhibitors; note: nearly all actives have a fitted effect of over 65% in size
HepG2 tox-2: counter-screen for TGF-b inhibitors: cytotoxicity in HepG2 cells. AID 720535. Potency, µM (titrated, usually from 46.1 µM), usual class: inhibitors. shares compounds with TGFb inhibitor. hit rate 27% among 1,600. HepG2 CAGA-GFP viability, ATP luminescence, 18 h; cells stimulated with TGF-beta, 500 pg/mL; note: nearly all actives have a fitted effect of over 70% in size
TGFb CCL64 inh: TGF-b inhibition, CCL64 orthogonal assay; shares compounds with TGFb inhibitor; CCL64 CAGA-GFP reporter, TGF-b stimulated, GFP fluorescence, 18 h; Potency, µM (doses to about 46.1 µM), most hits filed as inhibitors; hit rate 41% among 1,600; AID 720536; note: nearly all actives have a fitted effect of over 65% in size
COP TGFb inh: blocks TGF-b signaling in HepG2 COP reporter; shares compounds with TGFb inhibitor; HepG2 COP-GFP TGF-b reporter, GFP fluorescence, 18 h; cells stimulated by added recombinant TGF-beta; Potency, µM (series often up to 46.1 µM), most hits filed as inhibitors; hit rate 3% among 1,600; AID 720537; note: nearly all actives have a fitted effect of over 70% in size
Numbers stand for hits; n = inactive; u = inconclusive; x = no result shown; [ ] = dose if it differs, or a comment. This is a sample that favours compounds with a hit; in the whole collection about 6.5% have one here. Unless noted, calls come from the whole dose curve; as a rule, active = well fitted curve in the direction sought with a large enough effect; inconclusive = small, poorly fitted or top-dose-only effect, or another doubt; inactive = no such curve, though single readings can be large; an effect the other way counts as inactive or inconclusive.

SMILES | HT1080 IDH1KD tx | TGFb inhibitor | Giardia kill | HT1080-NT tox | HepG2 tox-1 | IL1B secr inh | others
O=C(CCCn1c(SCC(=O)NCC2CCCO2)nc2ccccc2c1=O)NCc1ccccc1 (stereo unspecified) | n | n | n | n | n | n
COc1ccc2c(c1)OC[C@H]1[C@H]2N2C(=O)c3cc(C)ccc3NC(=O)[C@@]2(C)[C@H]1c1ccccc1 | n | n | n | u | n | u
O=C(Nc1ccccc1)Nc1nnc(CSCc2ccccc2Cl)s1 | u | 7.9µM | n | u | n | n | TGFb CAGA inh=u;HepG2 tox-2=n;TGFb CCL64 inh=u;COP TGFb inh=n
CN1CCc2c(sc(NC(=O)c3ccc([N+](=O)[O-])o3)c2C(N)=O)C1 | 0.58µM | 1.8µM | u | 6.5µM | n | -98 | TGFb CAGA inh=0.58µM;HepG2 tox-2=2.3µM;TGFb CCL64 inh=u;COP TGFb inh=n
OC(CNCC(c1ccc(Cl)cc1Cl)c1c[nH]c2ccccc12)c1ccccc1 (stereo unspecified) | 7.3µM | 7.1µM | n | 21µM | n | -103 | TGFb CAGA inh=u;HepG2 tox-2=16µM;TGFb CCL64 inh=u;COP TGFb inh=u
O=C1c2[nH]nc(-c3ccccc3O)c2C(c2cccc(OCc3ccccc3)c2)N1CCCO (stereo unspecified) | x | 10µM | x | x | n | x
CSc1cccc(NC(=O)CCCOc2ccc(Cl)cc2C)c1 | u | 13µM | n | u | n | n | TGFb CAGA inh=21µM;HepG2 tox-2=n;TGFb CCL64 inh=n;COP TGFb inh=n
CCCCn1c(SCC(=O)NCc2ccco2)nc2cc(S(N)(=O)=O)ccc21 | n[9.24 µM] | n | n | n | n | n
O=C(Nc1ccc(N2CCN(C(=O)c3ccc(Cl)cc3)CC2)cc1)c1ccc([N+](=O)[O-])o1 | 2.6µM | 7.1µM | -87 | 10µM | 13µM | -107 | TGFb CAGA inh=6.5µM;HepG2 tox-2=16µM;TGFb CCL64 inh=u;COP TGFb inh=u
CN1CC(c2ccccc2)C2(SC(=S)N(Cc3ccco3)C2=O)C12C(=O)Nc1ccccc12 (stereo unspecified) | u | u | n | u | n | -69
CC(C)C[C@@H](CN1CCCC1CN1C(=S)NC[C@@H]1Cc1ccc(O)cc1)N1C[C@H](Cc2ccc(O)cc2)N(CCc2ccccc2)C1=S (stereo partly specified) | u | 5.62µM | n | u | 6.31µM | n | TGFb CAGA inh=14.6µM;HepG2 tox-2=u;TGFb CCL64 inh=8.2µM;COP TGFb inh=n
COc1ccc(NC(=O)[C@@H]2CC=C[C@@H]3CCN(Cc4ccc(Cl)c(Cl)c4)C(=O)[C@@H]32)cc1 | u | 12.6µM | n | n | n | u | TGFb CAGA inh=2.91µM;HepG2 tox-2=n;TGFb CCL64 inh=29.1µM;COP TGFb inh=n
Oc1ccc(C[C@H]2CNC(=S)N2C[C@H]2CCCN2C[C@H](Cc2ccccc2)N2C[C@H](Cc3ccc(O)cc3)N(CCc3ccccc3)C2=S)cc1 | 18µM | 7.1µM | x | 15µM | n | u | TGFb CAGA inh=6.5µM;HepG2 tox-2=u;TGFb CCL64 inh=3.7µM;COP TGFb inh=n
Cc1ccc(Nc2nc(-c3c(C)nc4ccccn34)cs2)cc1 | u | 10µM | n | 0.01µM | n | -87 | TGFb CAGA inh=2.6µM;HepG2 tox-2=u;TGFb CCL64 inh=1.3µM;COP TGFb inh=n
COc1cccc(CNS(=O)(=O)c2ccc3c(c2)CC(C)N3C(=O)C2CC2)c1 (stereo unspecified) | n | u | n | u | n | n
CNC(=S)N/N=C1\CC(c2ccccc2)Oc2ccccc21 (stereo unspecified) | n | n | n | n | n | n
CCOC(=O)N1C2=NC(C(=O)OC)=C(C(=O)OC)[C@@H]3N(C)c4ccc(OC)cc4[C@]23C[C@H]1C(=O)OC | n | n | n | n | n | n
O=c1cc(-c2ccc(O)cc2)oc2c1ccc1ccccc12 | n | n | n | n | n | -59
Cc1ccc(NC(=O)CN2CC(C)SC2=NC2CCCCC2)cc1 (stereo unspecified) | n | u | n | u | n | n | TGFb CAGA inh=u;HepG2 tox-2=n;TGFb CCL64 inh=n;COP TGFb inh=n
COc1cc2c(cc1OC)CN(C(=O)CCNC(=O)c1ccc(Br)cc1)CC2 | n | n | n | n | n | n
COc1cccc(CN(C)CC2CCCN(CCc3ccccc3C)C2)c1 (stereo unspecified) | u | u | n | u | n | n
CN(CC(=O)Nc1cccc(F)c1)C(=O)c1cccc(S(=O)(=O)N2CC3(C)CC2CC(C)(C)C3)c1 (stereo unspecified) | n | 11µM | n | n | n | u | TGFb CAGA inh=16µM;HepG2 tox-2=n;TGFb CCL64 inh=u;COP TGFb inh=n
CSc1ccc(CN(C)C(=O)c2ccc(S(=O)(=O)Nc3c(C)n(C)n(-c4ccccc4)c3=O)cc2)cc1 | n | n | n | n | n | n
O=C(CC1N=C2c3ccccc3N=C(SCc3cccc(F)c3)N2C1=O)NC1CCCCC1 (stereo unspecified) | x | n | x | x | n | x
Cc1cc(=O)oc2cc(OCC(=O)NC3CCCCC3)ccc12 | n | n | n | n | n | n
SMILES | HT1080 IDH1KD tx | TGFb inhibitor | Giardia kill | HT1080-NT tox | HepG2 tox-1 | IL1B secr inh | others
COc1cccc(/C=N/NC(=O)c2ccncc2)c1OC(=O)c1ccc(Br)cc1 | u | u | n | u | n | n | TGFb CAGA inh=u;HepG2 tox-2=n;TGFb CCL64 inh=u;COP TGFb inh=n
C=C1C2=C(C(=O)N1OC)[C@@H](O)[C@@](C)(O)[C@@H](CCCCC)O2 | u | 13µM | x | u | n | -83 | TGFb CAGA inh=u;HepG2 tox-2=n;TGFb CCL64 inh=n;COP TGFb inh=n
CCCNS(=O)(=O)/C=C/c1ccccc1 | n | u | n | n | n | n
Cc1cc(NC(=O)CSc2nnc(-c3ccco3)n2CC2CCCO2)no1 (stereo unspecified) | n | n | n | n | n | n
COc1ccc(OCCN2CCC(C(=O)NC(c3ccc(F)cc3)c3ncccc3C)CC2)cc1 (stereo unspecified) | u | n | x | u | n | n
FC(F)Oc1ccc(NC(=S)NC23CC4CC(CC(C4)C2)C3)cc1 | u | 13µM | n | u | n | u | TGFb CAGA inh=u;HepG2 tox-2=u;TGFb CCL64 inh=u;COP TGFb inh=n
O=[N+]([O-])c1c(NCCCO)cc(Sc2nc3ccccc3s2)c2nonc12 | 6.3µM | 18µM | n | 11µM | n | u | TGFb CAGA inh=u;HepG2 tox-2=16µM;TGFb CCL64 inh=6.5µM;COP TGFb inh=16µM
COC(=O)c1ccc(C(=O)OC)c(NC(=O)C(C)C)c1 | n | n | n | n | n | n
COc1ccc(-c2[nH]ncc2CN2CCC(O)(c3ccc(Cl)cc3)CC2)cc1 | u | 6.3µM | n | u | n | -59 | TGFb CAGA inh=u;HepG2 tox-2=u;TGFb CCL64 inh=9.2µM;COP TGFb inh=n
CC(=O)/C(N)=N/Nc1cccc(Cl)c1 | n | u | n | n | n | n
Cc1cccc(C(=O)Nc2ccc(C(=O)c3ccncc3)cc2)c1 | n | n | x | n | n | n
COc1cc(NC(=O)c2cc3ccccc3cc2O)c(OC)cc1Cl | u | 4.5µM | u | u | n | u | TGFb CAGA inh=7.3µM;HepG2 tox-2=6.5µM;TGFb CCL64 inh=5.8µM;COP TGFb inh=n
CCN(C(=O)COC(=O)c1ccccc1Nc1ccccc1)c1c(N)n(Cc2ccccc2)c(=O)[nH]c1=O | n | 18µM | n | n | n | -50 | TGFb CAGA inh=21µM;HepG2 tox-2=n;TGFb CCL64 inh=u;COP TGFb inh=n
Cn1c(SCC(=O)NC2CCCc3ccccc32)nnc1C1CC1 (stereo unspecified) | n | n | n | n | n | n
